# Reference: PubChem BioAssay AID651558 (National Center for Advancing Translational Sciences (NCATS), 2012)
# Screen size: about 1,200 compounds; about 480 (40%) were called active. Not shown: some 29% with an inconclusive outcome. This is one part of the list. A number with no mark means an inactive call. Calls come from the whole dose curve; as a rule, active = well fitted inhibition curve with a large enough effect; inconclusive = small, poorly fitted or top-dose-only effect; inactive = no such curve, though single readings can be large or run the other way.
# Assay: qHTS Assay to Find Inhibitors of Chronic Active B-Cell Receptor Signaling: Hit Validation in Primary Screen; note: nearly all actives have a fitted effect of over 75% in size
# Details: ABC-DLBCL IkB-luc/CBR ratio luminescence, 4 h; series mostly up to 46.1 µM; activity change, negative = inhibition: at the top concentration
# How it was run: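 TMD8 ABC-DLBCL cells carrying doxycycline-inducible IkBa-green luciferase fusion and free red luciferase, 0.5% FBS, dosed 46 uM–3 nM with doxycycline for 4 h at 37C. Green/red luminescence ratio normalized to basal and 10 uM MG-132.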
# % is set by controls: 0 for no effect and ±100 for the full control effect; potency is the fitted concentration of half-maximal effect.
Compound,"activity change, negative = inhibition",Potency
COc1ccc(-c2noc(CSc3nc(N)c(-c4ccccc4)c(=O)[nH]3)n2)cc1OC,,7.31 µM (active)
Cc1cc(C)c2nc(SCC(=O)N3CC(=O)Nc4ccccc43)c(C#N)cc2c1,,3.66 µM (active)
COc1ccc(S(=O)(=O)Nc2ccc3c(c2)n(C)c(=O)n3C)cc1F,40.4%,
CN(C)c1nc(=Nc2cccc(Cl)c2)ss1,,20.6 µM (active)
CCc1ccc(N2CC(C(=O)OCC(=O)Nc3ccccc3C)CC2=O)cc1 (stereo unspecified),-2.86%,
Cc1cc(C(N)=O)nn1-c1c(Cl)cc(Cl)cc1Cl,-9.85%,
O=C(c1ccc(Cl)cc1)c1cc([N+](=O)[O-])ccc1N1CCOCC1,,5.8 µM (active)
CCOc1c(Cl)cc(CNCC(C)C)cc1OC,-6.38%,
O=C(NN=C1CCCC1)c1n[nH]c2c1CCC2,-10.7%,
COc1cc(C(=O)N/N=C/c2cc([N+](=O)[O-])cs2)cc(OC)c1OC,,20.6 µM (active)
CNC(=S)N/N=C1\C(=O)c2cccc3cccc1c23,,18.4 µM (active)
Cc1ccc(C(=O)Oc2ccc(Cl)c3cccnc23)cc1[N+](=O)[O-],-15.7%,
CCN(CC)c1ccc(/C=N/N=C(N)N)c(O)c1,,10.3 µM (active)
S=c1nc2ccccc2c2nc(-c3ccccc3Cl)[nH]n12,44.2%,
Cc1ccc(NS(=O)(=O)c2ccc(-c3cnc(C4CC4)o3)cc2)c(C)c1,,3.26 µM (active)
O=C(Nc1ccc([N+](=O)[O-])cc1)Nc1ccon1,,8.2 µM (active)
COC(=O)c1[nH]c2c(c1C)C(=O)CC(c1ccccc1)C2 (stereo unspecified),,1.3 µM (active)
COC(=O)Nc1nc(-c2ccccc2)c(C(=O)c2ccc(Cl)cc2)s1,,3.66 µM (active)
O=C(Oc1c(CN2CCOCC2)cc(Cl)c2cccnc12)c1ccccc1F,-6.62%,
CCOC(=O)CSC1=C(C#N)C(c2ccc(C)o2)CC(=O)N1 (stereo unspecified),,4.11 µM (active)
CCOC(=S)SCC(=O)Nc1nc(-c2ccc(Br)cc2)cs1,,3.66 µM (active)
Cc1cccc(N(C)S(=O)(=O)c2ccc(-c3cc(C)no3)s2)c1,65.2%,
O=C(N/N=C/c1ccc([N+](=O)[O-])o1)c1cc(-c2ccc(-c3ccccc3)cc2)nc2ccccc12,,4.61 µM (active)
CCCn1nnc(NC(=S)NC(=O)Cc2ccccc2)n1,-4.95%,

Compound,"activity change, negative = inhibition",Potency
C[C@@H]1C[C@H]2[C@@H]3C[C@H](F)C4=CC(=O)C=C[C@]4(C)[C@@]3(F)[C@@H](O)C[C@]2(C)[C@@]1(O)C(=O)CO,-15.3%,
N#Cc1c(NC(=O)/C=C/c2ccco2)sc2c1CCCC2,,1.3 µM (active)
CC/C(=N/Nc1ccc(Cl)cc1)c1cnnc(SC)n1,42.6%,
COc1ccccc1C1C2=C(COC2=O)Nc2cc3c(cc21)OCO3 (stereo unspecified),,1.3 µM (active)
CCn1c(SCC(=O)c2ccc(Cl)cc2)nnc1C(C)C,-2.9%,
O=C(OCC(O)CO)c1ccccc1Nc1ccnc2cc(Cl)ccc12 (stereo unspecified),,20.6 µM (active)
COc1ccc(CNC(=O)/C(C#N)=C/c2cccc(OC)c2OC)cc1,,18.4 µM (active)
COc1ccc(/C=N/NC(=O)CCn2cnc(-c3ccccc3)c2-c2ccccc2)cc1OC,,16.4 µM (active)
CCN1C(=O)c2cccc3c(NC(=O)c4ccc(OC)c(OC)c4)ccc1c23,,10.3 µM (active)
C#CCOc1ccc(C2C3=C(COC3=O)Nc3cc4c(cc32)OCO4)cc1OC (stereo unspecified),,0.146 µM (active)
O=[N+]([O-])c1ccc(O)c2ncccc12,-14.7%,
CCOC(=O)c1cnc(Nc2nc3ccccc3o2)nc1CSC(=S)N(CC)CC,-0.925%,
CC(=NNC(=O)c1cc(C)nc2ccccc12)c1ccc(N2CCOCC2)cc1,-17.3%,
CCNC(=O)[C@H]1O[C@@H](n2cnc3c(N)nc(NCCc4ccc(CCC(=O)O)cc4)nc32)[C@H](O)[C@@H]1O,,0.0731 µM (active)
O=c1cc(-c2cccc(F)c2)[nH]c2ccccc12,,3.66 µM (active)
Cc1ccc(S(=O)(=O)N2CCN(C(=O)CSc3n[nH]c(N)n3)CC2)c(C)c1,-6.01%,
Cc1cccc(NS(=O)(=O)c2ccc(-c3cnc(C4CC4)o3)cc2)c1C,,0.92 µM (active)
O=C(Nc1ncc(Cc2ccc(SC(F)F)cc2)s1)c1ccc(OC(F)F)cc1,,0.651 µM (active)
CCOC(=O)c1ccccc1NC(=O)Cn1c(-c2nonc2N)nc2ccccc21,,2.31 µM (active)
O=C(c1cc([N+](=O)[O-])ccc1N1CCOCC1)N1CCN(c2ccccc2)CC1,,3.26 µM (active)
N#C/C(=C\c1ccc(Cl)cc1)c1nc2ccccc2o1,-4.33%,
N#CC1=C(S)N(c2ccc(F)cc2)C(c2ccco2)NC1=O (stereo unspecified),46.1%,
COc1ccc(C(=O)c2ccc(N(C)C)cc2)c2ccccc12,,3.26 µM (active)
C[C@]12CCC(=O)C=C1CC[C@@H]1[C@@H]2[C@@H](O)C[C@@]2(C)[C@H]1CC[C@]2(O)C(=O)CO,53.5%,

Compound,"activity change, negative = inhibition",Potency
O=C(CNCc1ccccc1)Nc1ccc(Oc2ccccc2)cc1,-2.09%,
COc1cc(OC)cc(C(=O)NCc2cc(C)nc3ccccc23)c1,-13.4%,
COc1ccccc1N1CCN(C(=O)C2c3ccccc3Oc3ccccc32)CC1,,16.4 µM (active)
NNC(=O)/C(=C\c1ccco1)NC(=O)c1ccco1,-4.29%,
COc1ccc(CC(=O)OCC(=O)c2c[nH]c3ccccc23)cc1,-3.42%,
Cc1cc(C)c2cc(C=O)c(Cl)nc2c1,,3.66 µM (active)
COc1ccc(/C=N/NC(=O)c2[nH]c3ccc(Cl)cc3c2-c2ccccc2)c(C(=O)O)c1OC,11.9%,
COc1ccccc1CNS(=O)(=O)c1ccc(-c2cc(C)no2)cc1,,13 µM (active)
COc1cc2c(cc1OC)-c1cc(Nc3ccccc3)nc(=O)n1CC2,,18.4 µM (active)
COc1cc(C(=O)N2CCN(c3cc(Cl)ccc3Cl)CC2)cc(OC)c1OC,,1.16 µM (active)
O=C(COc1ccccc1-c1ccccc1)N/N=C/c1cccc2ccccc12,,2.06 µM (active)
CCOc1ccc(N(CC(=O)Nc2ccccc2C)S(=O)(=O)c2c(C)noc2C)cc1,,14.6 µM (active)
Cc1cccc(OCCN2C(=O)C(=O)c3cc(C)ccc32)c1,,23.1 µM (active)
C=CCC(CC(O)COCCC)C(=O)NNC(=S)Nc1ccccc1 (stereo unspecified),-5.99%,
COc1cc(C2C(C#N)=C(N)Oc3cc4c(cc32)OCO4)cc(OC)c1OC (stereo unspecified),,0.461 µM (active)
CC[C@@H]1Cc2cc(O)ccc2C2=C1c1ccc(O)cc1C[C@H]2CC,,14.6 µM (active)
Cc1nc2c(C(F)(F)F)cccc2c2c1CCS2,,16.4 µM (active)
O=C(Cc1cccs1)N/N=C/C=C/c1ccco1,-17.3%,
O=S1(=O)N=C(Nc2nc3c(s2)CCCC3)c2ccccc21,,7.31 µM (active)
Cc1ccccc1NCC(=O)c1ccc(Br)cc1,-0.682%,
COc1cc(NC(=O)COC(=O)Cc2ccc(-c3ccccc3)cc2)cc(OC)c1,-9.19%,
COCCCNC(=O)C[C@H]1C[C@H](C(=O)N2CCCCC2)[C@@]2(C)c3[nH]c4ccc(Cl)cc4c3CCN2C1=O,-15.7%,
COc1cc(-c2noc(C)c2-c2ccc3[nH]ccc3c2)cc(OC)c1OC,,14.6 µM (active)
CCC(C)NC(=O)c1ccccc1NC(=O)c1ccc(CSc2ccccc2)cc1 (stereo unspecified),39.9%,

Compound,"activity change, negative = inhibition",Potency
CCOc1ccc(N(CC(=O)Nc2ccccc2OC)S(=O)(=O)c2ccccc2)cc1,,5.17 µM (active)
COc1ccc(NC(=O)C(=O)NCC2CCCN2S(=O)(=O)c2ccc(C)cc2)cc1 (stereo unspecified),,0.517 µM (active)
Cc1ccc(S(=O)(=O)n2cc(-c3ccccc3)c3ccccc32)cc1,,3.26 µM (active)
O=C(CSc1cccc[n+]1[O-])c1ccc(Cl)s1,-3.25%,
CCN(CC)S(=O)(=O)c1ccc(N2CCOCC2)c(NC(=O)c2[nH]c(C)c(C(C)=O)c2C)c1,103%,
CCOC(=O)N1CCC(NC(=O)CS(=O)(=O)Cc2nc(-c3ccccc3C)oc2C)CC1,-13.5%,
Cc1ccc(S(=O)(=O)Nc2cccc3ncccc23)s1,,4.61 µM (active)
CCC1=Nc2cc(C(=O)NCc3ccccc3Cl)ccc2Sc2ccc(C)cc21,,4.61 µM (active)
Cc1nn(CCC(=O)NNC(=S)Nc2ccccc2)c(C)c1Br,-4.17%,
CCn1c2ccccc2c2cc(Nc3cc(C)nc4ncnn34)ccc21,,16.4 µM (active)
COc1ccc(OC)c(S(=O)(=O)Nc2ccc(-c3ccc4nnc(C)n4n3)cc2)c1,182%,
COc1cc(OC)cc(C(=O)NCc2ccc3c(c2)CCN3C(=O)c2ccccc2)c1,,10.3 µM (active)
COc1ccccc1C1CC(=O)Nc2cc3c(cc21)OCCO3 (stereo unspecified),,16.4 µM (active)
CCc1nnc(NC(=O)CSc2nnc(-c3ccccc3NC(=O)c3ccccc3)o2)s1,-5.82%,
COc1ccc(N=N/C(=C\O)C(=O)c2ccco2)cc1,118%,
Cc1ccc2nc(NC(=O)c3ccccn3)sc2c1,,1.16 µM (active)
COc1ccc(C2=NN(C(C)=O)C(c3cccs3)C2)cc1OC (stereo unspecified),31.9%,
CCN(CC(=O)NCc1ccc(F)cc1)C(=O)/C=C/c1ccc(OC)c(S(=O)(=O)NC(C)C)c1,,18.4 µM (active)
S=c1c2c(nc3nc[nH]n13)CCC2,-4.25%,
S=C(Nc1ccccc1)Nc1nccs1,-19.7%,
CCc1ccc(CCC(=O)Nc2ncc(Cc3ccccc3Cl)s2)o1,,2.91 µM (active)
COc1ccc(/C(C)=N/Nc2nc3ccccc3nc2C)cc1OC,-8.71%,
CCOC(=O)C(C)Oc1cccc2c(=O)n(CC(=O)NCc3ccc(F)cc3)ccc12 (stereo unspecified),,2.59 µM (active)
COc1ccc(C2CC(c3c(O)cc(C)oc3=O)=NCCS2)c(OC)c1 (stereo unspecified),,1.16 µM (active)
